High-throughput results from PubChem BioAssay.
BoNT-F LC inh: BoNT/F light chain protease inhibitors, primary screen, biochemical, flow cytometry, MLPCN library; Botulinum neurotoxin type F light chain protease (Clostridium botulinum); Multiplex microsphere protease cleavage assay; inhibition, % at 10 µM; 0.22% of 360,000 active; AID 588497, 2011; in the data active means inhibition above about 35%, passing the limit was not always enough; inconclusive means no clear call, values can overlap the other calls; further: plate controls were buffer without enzyme for full effect and enzyme alone for no effect
Bead autofluor: compound fluorescence in toxin protease inhibitor counterscreen; compound autofluorescence counterscreen, microsphere flow cytometry; hits give high values; fluorescence intensity (no concentration beside the values); 3.1% of 360,000 active; AID 624483; in the data active means fluorescence intensity above about 16000; inconclusive means no clear call, values can overlap the other calls
CCHFV vOTU inh: CCHFV vOTU protease inhibitors, primary screen, biochemical, Pep-AMC substrate, fluorescence. 0.55% of 370,000 active. Crimean-Congo hemorrhagic fever virus L polyprotein viral ovarian tumor (vOTU) protease …. inhibition, % at 11.5 µM. AID 651958, 2012; in the data active means inhibition above about 30%; further: 0% = vehicle wells with enzyme and 100% = no enzyme wells
Anthrax LF prot: Bacillus anthracis LF protease inhibitors, primary screen, biochemical, multiplex microsphere, MLPCN library | 0.12% of 360,000 active | Lethal factor (Bacillus anthracis), P15917 | AID 588501, 2011 | inhibition, % at 10 µM | multiplex microsphere protease cleavage assay; further: plate controls were buffer without enzyme for full effect and enzyme alone for no effect
SARS 3CLpro inh: SARS-CoV 3CLpro protease inhibitors, primary screen, biochemical, quenched FRET; inhibition, % at 6 µM; recombinant SARS-CoV 3CLpro, quenched FRET peptide cleavage; Replicase polyprotein 1ab (Severe acute respiratory syndrome coronavirus), P0C6X7; 0.14% of 290,000 active; AID 1706, 2009; in the data active means inhibition above about 12%
BoNT-A LC inh2: BoNT/A light chain protease inhibitors, primary screen, biochemical, flow cytometry, MLPCN library | multiplex microsphere protease substrate cleavage | inhibition, % at 10 µM | AID 588499, 2011 | 0.17% of 360,000 active; further: plate controls were buffer without enzyme for full effect and enzyme alone for no effect
Starred values were filed as active, the others as inactive; ? = inconclusive; . = not tested or not shown. A selection: hits, their analogues and other compounds. The true share with any hit is near 3.9%. Unless noted, no stated cut-off is given here; in the data, active means inhibition above about 30%; inconclusive means no clear call, values can overlap the other calls; inactive means below that.

SMILES	BoNT-F LC inh	Bead autofluor	CCHFV vOTU inh	Anthrax LF prot	SARS 3CLpro inh	BoNT-A LC inh2
COc1cc(OC)c(NS(=O)(=O)c2cccc(C(=O)OCC(=O)NCC3CCCO3)c2)cc1Cl (stereo not given)	-3	4160	0	-3	2	0
Cc1ccccc1NC(=O)c1cccc2c1-c1ccccc1C2=O	.	.	2	.	.	.
CCOc1ccc(N2C(=O)Cc3ccccc3C2=O)cc1	6	4047	15	1	3	2
CCCCOC(=O)n1c(SCC(=O)N(CC)CC)nc2ccccc21	-7	24831*	12	-12	3	-5
COC(=O)CN1C(=O)C2(C(C#N)=C(N)Oc3ccccc32)C2=C1CC(C)(C)CC2=O (stereo not given)	3	22010*	-4	-3	0	2
Cc1ccc(Cn2ccc(NC(=O)c3cc4nc(-c5ccco5)cc(C(F)(F)F)n4n3)n2)cc1	-3	3701	4	0	1	0
C=CCn1c(=NC(=O)c2ccc(S(=O)(=O)N3CCCc4ccccc43)cc2)sc2cc(S(N)(=O)=O)ccc21	18	10353	9	37*	-3	2
CC(C(=O)N1CCC(C(N)=O)CC1)N(c1ccc(Oc2ccccc2)cc1)S(C)(=O)=O (stereo not given)	1	20200*	-4	0	0	1
O=C(NCCc1ccc(F)cc1)C(=O)NCC1CCCN1S(=O)(=O)c1ccccc1 (stereo not given)	4	?	3	-3	.	-1
Cc1cc2occ(CC(=O)NC3(C)CCS(=O)(=O)C3)c2cc1C (stereo not given)	6	5148	-2	-5	-1	2
O=[N+]([O-])c1ccc(/C=N/Nc2nc(N3CCCCC3)nc(N3CCCCC3)n2)o1	2	21202*	10	11	-1	4
C=CCn1c(O)c(C(C)=NCCCN2CCOCC2)c(=O)[nH]c1=O	-5	8205	-14	0	0	-1
CCOC(=O)c1oc2ccc(S(=O)(=O)N3CCOCC3)cc2c1C	-1	16344*	-8	-1	1	?
CCN(CC)S(=O)(=O)c1ccc(C(=O)NCc2n[nH]c(=S)n2Cc2ccccc2)cc1	2	21413*	.	0	5	2
COc1cc(CNCCCN2CCOCC2)cc(Br)c1OCC(=O)N1CCCCC1	13	18727*	8	3	4	10
CCOC(=O)c1sc(NC(=O)CSc2nnc(Cc3ccccc3)o2)c(C(=O)OCC)c1C	-3	23789*	3	-4	-2	-1
CCOC(=O)c1oc2ccccc2c1NC(=O)c1ccc(S(=O)(=O)N(C)C)cc1	8	20341*	-14	-7	-3	6
CCCCCCCCNS(=O)(=O)CC1NCc2cc(F)ccc21 (stereo not given)	.	.	12	.	.	.
COc1ccc(-n2c(SCC(=O)Nc3ccc(S(=O)(=O)Nc4nccs4)cc3)nnc2-c2ccccc2)cc1	.	.	0	.	.	.
CNC(=O)CN(C)S(=O)(=O)c1ccc(F)cc1	2	23131*	-10	-1	4	?
COc1ccc(C(=O)Nc2ccc(Br)cc2F)cc1S(=O)(=O)N1CCCC1	-10	5836	-3	-2	.	0
CCN1CCN(CC(O)COC(C)C)CC1 (stereo not given)	-1	20191*	-14	-2	1	0
CC(C(=O)Nc1ccc(Br)cc1C(=O)c1ccccc1)N1CCCCC1 (stereo not given)	8	19761*	3	-5	2	6
CCCCNC(=O)C(NC(=O)c1ccc(=O)[nH]c1)C(=O)c1ccccc1 (stereo not given)	1	6276	1	-4	.	0
COc1ccc(-c2nnc3ccc(SCC(=O)NCc4ccco4)nn23)cc1	7	8467	9	3	5	0
SMILES	BoNT-F LC inh	Bead autofluor	CCHFV vOTU inh	Anthrax LF prot	SARS 3CLpro inh	BoNT-A LC inh2
COc1ccc(/C(C)=N/NC(=O)c2cc(C)[nH]n2)c(OC)c1	-9	2835	12	-1	5	0
COc1ccccc1NC(=O)CCC(=O)O	-2	5907	5	-1	-1	0
O=C(CSc1ncccn1)Nc1ccccc1	2	20507*	-6	3	-7	?
O=C(COc1ccc(S(=O)(=O)NC2CCCCC2)cc1Cl)Nc1ccc2c(c1)OCO2	-7	25024*	4	-3	2	-4
COc1ccc(CCNC(=O)C(=O)NCC2OCCN2S(=O)(=O)c2ccc(Cl)cc2)cc1OC (stereo not given)	-6	6507	-4	-9	7	0
CCCCN1C(=O)C(O)=C(C(C)=O)C1c1ccccc1 (stereo not given)	-10	4654	.	1	0	0
O=C(NNC(=O)C1CC1c1ccccc1)Nc1cccc(Cl)c1 (stereo not given)	-2	11167	-2	-1	4	0
CC(=O)c1cccc(NC(=O)CSc2nc(N3CCCCC3)nc(N3CCCCC3)n2)c1	-4	3999	3	-4	4	0
CCOC(=O)N1CCN(C(=O)COc2ccc(Br)cc2Cl)CC1	-2	20543*	10	-1	0	?
Cc1ccc2c(c1)C(=O)C(=O)N2CC1COc2ccccc2O1 (stereo not given)	8	3751	-5	6	7	2
CN1CCc2nc3sc(C#N)c(N)c3c(-c3cccs3)c2C1	-12	19864*	12	-1	-4	15
Cc1nn(-c2cc(N3CCCCCC3)ccc2[N+](=O)[O-])c(=O)c2ccccc12	-2	23118*	1	1	-2	?
COc1ccc(Cc2c(O)nc[nH]c2=O)cc1	-5	16832*	-12	2	-3	?
COCC(=O)N1CCC(Oc2ccc(C(=O)NC3CCOC(C)(C)C3)cc2)CC1 (stereo not given)	2	4512	-5	-3	0	2
CCN(CC)S(=O)(=O)c1ccc(C(=O)NCc2cccs2)cc1	-1	21571*	1	2	4	1
CC(C)Cn1c(-c2csc3c2CCCC3)n[nH]c1=S	-8	17069*	.	-7	-1	-3
Cc1cscc1NC(=O)/C=C/C(=O)O	?	3373	-14	9	0	-1
COc1cccc(OC)c1OCCCCc1c(C)n[nH]c1C	-3	3161	-2	1	2	0
COc1cccc(-c2[nH]nc3c2C(c2ccoc2)C(C#N)=C(N)O3)c1 (stereo not given)	2	21204*	13	0	1	?
NNC(=O)c1oc2nc(-c3ccccc3)cc(-c3ccccc3)c2c1N	29	16851*	14	-7	4	-3
Cc1cccc(NC(=O)COc2ccccc2)c1	-14	26330*	2	-1	1	-11
CCOc1cc2[nH]c(=S)n(CCCN(CC)CC)c(=O)c2cc1OCC	7	8924	5	9	1	0
COc1nnc(-c2ccc(N3CCOCC3)c(NC(=O)C3CCCCC3)c2)c2ccccc12	-18	3686	9	-3	2	-2
